Test results published in PubChem BioAssay.
Activity calls are given as the source filed them.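 The calls were made as follows, unless noted: active = fluorescence slope higher than the sample average by over 3 SD (cut at about -0.22 in these data, passing the limit was not always enough); inactive = the rest.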

Key:
[1] = inhibitors of TNFa-induced NFkB p65 translocation, primary screen, imaging, HUVEC, MLSMR starter and 10KST1 sets (AID 438;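 active = inhibition above 20% together with a positive visual image hit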;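 also: compound added about 3h40 before a 20 min TNFalpha stimulation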;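 as to inhibition: signal is the nuclear over cytoplasmic p65 intensity ratio per well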); details: HUVEC TNFa-induced p65 nuclear translocation; cell count: measured here: nuclei count (cytotoxicity indicator), at 2.08 µM; inhibition: at 2 µM, stronger effect = higher value, 0% TNFa-plus-vehicle, 100% no-TNFa wells
[2] = reduction of polyQ htt aggregates in cells – imaging, exon1htt(103Q)mCFP cells, high-content imaging, primary screen (AID 483;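 active = visual image review flags a hit and inhibition of aggregation exceeds 20%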;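 also: compound exposure lasted 3 days before fixation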;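 as to nuclei count: percent of the per-plate median nuclei count of sample wells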); details: exon1htt(103Q)mCFP cell line, aggregate imaging, at 2 µM; inhibition of aggregation: stronger effect = higher value; nuclei count: measured here: cell count, toxicity
[3] = endothelial E-selectin expression blockers – imaging, HUVEC, immunofluorescence, MLSMR starter and 10KST1 sets, primary screen (AID 487;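 active = visually confirmed hit in the image check and inhibition above 20%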;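 as to inhibition: signal is fraction of cell area covered by stained E-selectin grains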;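 as to nuclei count: 100% = median nuclei count of all wells on the same plate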); details: HUVEC TNFalpha-induced E-selectin immunofluorescence imaging, at 2 µM; inhibition: stronger effect = higher value; nuclei count: measured here: cell number, toxicity
[4] = target: Voltage-gated potassium channel subunit beta-2 (Rattus norvegicus) (UniProt P62483); assay: inhibitors of rat Kvbeta2 reductase activity – biochemical, NADPH fluorescence, primary screen (AID 622); details: recombinant KvBeta, 4-cyanobenzaldehyde reduction, at 10 µM, stronger effect = higher value;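 also: slope of raw intensity against log time taken from 70 to 1610 s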
Voltage-gated potassium channel subunit beta-2 (Rattus norvegicus), sequence (P62483 whole entry, looked up): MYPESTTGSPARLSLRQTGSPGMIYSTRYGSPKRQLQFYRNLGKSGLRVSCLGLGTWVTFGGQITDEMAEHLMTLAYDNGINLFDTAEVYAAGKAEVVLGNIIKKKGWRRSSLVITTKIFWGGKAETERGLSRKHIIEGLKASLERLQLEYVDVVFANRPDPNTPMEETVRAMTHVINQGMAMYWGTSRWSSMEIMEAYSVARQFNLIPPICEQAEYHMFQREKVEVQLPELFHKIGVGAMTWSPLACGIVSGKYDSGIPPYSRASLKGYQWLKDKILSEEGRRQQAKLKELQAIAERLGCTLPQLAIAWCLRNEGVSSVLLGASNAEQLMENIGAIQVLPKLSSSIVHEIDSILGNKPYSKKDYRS

[5] = target: Voltage-gated potassium channel subunit beta-2 (Rattus norvegicus) (UniProt P62483); assay: enhancers of rat Kvbeta2 NADPH turnover – biochemical, NADPH fluorescence, primary screen (AID 623;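 active = NADPH fluorescence slope more negative than the mean of all samples by about 3 SD, 99.7% confidence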;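 also: fluorescence intensity change per second fitted from 20 to 320 s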); details: Recombinant KvBeta, NADPH fluorescence decrease slope, 10 min; at 10 µM; stronger effect = lower value
[6] = target: Alpha-2C adrenergic receptor (Homo sapiens) (UniProt P18825); assay: compounds altering alpha2C-coupled GIRK flux – cell-based, HEK293 alpha2C/GIRK1/2, thallium flux, primary screen (AID 624;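 active = fluorescence slope after compound addition differing from the mean of all screened samples at 99.7% confidence, in either direction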;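 also: slope of fluorescence ratio to pre-addition baseline per second over 15 to 24 s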); details: thallium flux BTC fluorescence, at 10 µM, actives lie on both sides
Alpha-2C adrenergic receptor (Homo sapiens), sequence (P18825 whole entry, looked up): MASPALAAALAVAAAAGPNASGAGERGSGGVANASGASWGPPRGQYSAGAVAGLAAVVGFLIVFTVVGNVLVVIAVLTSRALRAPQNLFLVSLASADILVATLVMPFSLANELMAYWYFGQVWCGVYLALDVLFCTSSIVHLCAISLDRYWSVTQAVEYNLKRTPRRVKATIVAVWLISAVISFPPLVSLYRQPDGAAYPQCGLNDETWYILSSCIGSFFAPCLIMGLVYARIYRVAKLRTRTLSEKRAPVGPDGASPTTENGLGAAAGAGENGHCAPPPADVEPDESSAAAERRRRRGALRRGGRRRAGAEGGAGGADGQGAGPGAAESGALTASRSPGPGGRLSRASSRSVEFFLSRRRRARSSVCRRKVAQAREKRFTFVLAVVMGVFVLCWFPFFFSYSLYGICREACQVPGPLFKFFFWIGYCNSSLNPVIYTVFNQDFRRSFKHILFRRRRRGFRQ

[7] = blockers of RIG-like receptor reporter activation – cell-based, Sendai virus stimulus, luciferase, 10K MLSCN set, TLR/RLR signaling modifier project, primary screen (AID 602276;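 active = inhibition at or above 50% at 10 µM; inactive = inhibition below 50%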;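 also: firefly luciferase from ISG56 promoter only with Renilla not read in this screen; 0% = Sendai virus plus DMSO and 100% = medium plus DMSO without virus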); details: HEK293 RL24 IRF3 luciferase reporter, at 10 µM, stronger effect = higher value
[8] = TLR3 IRF3 reporter activation blockers – cell-based, poly I:C stimulus, luciferase, 10K MLSCN set, primary screen (AID 602277;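 active = inhibition of the reporter signal at or above 50%; inactive = inhibition below 50%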); details: HEK293-TLR3 RL24 IRF3 luciferase reporter, at 10 µM, stronger effect = higher value

Structure (SMILES)	cell count [1]	inhibition [1]	inhibition of aggregation [2]	nuclei count [2]	inhibition [3]	nuclei count [3]	fluorescence slope [4]	NADPH fluorescence slope [5]	slope [6]	inhibition [7]	inhibition [8]
CCC(C)(C)n1nnnc1C(c1ccc(OC)c(OC)c1)N1CCN(c2ccccc2)CC1 (stereo not drawn)	252	10.9% (inactive)	0.9% (inactive)	80.9%	1.7% (inactive)	94.4%	-0.473 (inactive)	-0.000151 (inactive)	0.0062 (inactive)	18.8% (inactive)	39.6% (inactive)
O=C(O)CSC1CC(=O)N(c2ccc(Cl)c(Cl)c2)C1=O (stereo not drawn)	754	-2.8% (inactive)	11.7% (inactive)	88.4%	4.8% (inactive)	114%	-0.304 (inactive)	-5.1e-05 (inactive)	0.00566 (inactive)	3.92% (inactive)	8.23% (inactive)
C=CCNc1oc(-c2cccc3ccccc23)nc1C#N	365	-0.4% (inactive)	9.2% (inactive)	98.8%	-110% (inactive)	97.4%	-0.0687 (active)	1.5e-06 (inactive)	0.00477 (inactive)	-4.72% (inactive)	-35.7% (inactive)
Cc1cc(Br)ccc1NC(=O)CCN1C(=O)c2ccncc2C1=O	403	3.8% (inactive)	-19.7% (inactive)	96.6%	39.2% (inactive)	89.7%	-0.51 (inactive)	-3.1e-05 (inactive)	0.00525 (inactive)	-13.8% (inactive)	13.1% (inactive)
COc1cccc(C2=NOC(C(=O)Nc3cc(C)nn3-c3ccccc3)C2)c1OC (stereo not drawn)	570	-6.2% (inactive)	-1.5% (inactive)	105%	-19.4% (inactive)	107%	-0.586 (inactive)	-5.4e-05 (inactive)	0.00584 (inactive)	16.2% (inactive)	23.8% (inactive)
Cc1cc(NC(c2cccnc2)c2c(C)[nH]c3ccccc23)no1 (stereo not drawn)	514	2.5% (inactive)	7.6% (inactive)	112%	-105% (inactive)	135%	-0.596 (inactive)	-4.4e-05 (inactive)	0.00254 (inactive)	17.8% (inactive)	28.6% (inactive)
O=C(CC1Oc2ccccc2NC1=O)NCCCN1CCOCC1 (stereo not drawn)	620	6.1% (inactive)	-1.6% (inactive)	112%	24.8% (inactive)	100%	-0.56 (inactive)	-1.9e-05 (inactive)	0.00542 (inactive)	8.81% (inactive)	38.3% (inactive)
CCOC(=O)c1cc(-c2nnc(-c3ccc(Oc4ccccc4)cc3)o2)c(C)nc1C	761	-3.9% (inactive)	17.5% (inactive)	102%	-20.7% (inactive)	110%	-0.499 (inactive)	-2.6e-05 (inactive)	0.0114 (active)	7.09% (inactive)	12.2% (inactive)
CC(C)CNS(=O)(=O)c1ccc(CCC(=O)NCc2ccco2)cc1	572	33.1% (active)	7% (inactive)	85%	-57.5% (inactive)	137%	-0.511 (inactive)	1.9e-05 (inactive)	0.00549 (inactive)	11.1% (inactive)	14.7% (inactive)
Cc1cccc(C(=O)N(C)c2nnc(-c3ccncc3)s2)c1	346	-10.7% (inactive)	6.1% (inactive)	74.3%	34.2% (inactive)	102%	-0.546 (inactive)	9.6e-06 (inactive)	0.0064 (inactive)	-6.14% (inactive)	-18% (inactive)
O=C(Nc1ccon1)c1cc(-c2ccccc2)nc2ccccc12	364	-8% (inactive)	22.5% (inactive)	98.4%	-48.5% (inactive)	116%	-0.286 (inactive)	-6.3e-05 (inactive)	0.00497 (inactive)	-24.1% (inactive)	99.8% (active)
CC1Cc2ccccc2N1C(=O)CSc1nc2ccccc2n1CC(=O)N1CCOCC1 (stereo not drawn)	468	-0.5% (inactive)	6.9% (inactive)	111%	-68.5% (inactive)	110%	-0.523 (inactive)	-0.000178 (inactive)	0.00303 (inactive)	15.4% (inactive)	2% (inactive)
COCC(C)NC(=O)CCS(=O)(=O)c1nc(-c2ccc(OC)cc2)cc(C(F)(F)F)n1 (stereo not drawn)	638	7.9% (inactive)	2.6% (inactive)	96.3%	-37.9% (inactive)	192%	-0.323 (inactive)	-2.1e-05 (inactive)	0.00386 (inactive)	17.7% (inactive)	1.39% (inactive)
COc1ccccc1N1CCN(C/C(O)=C(\C#N)c2nc(-c3ccccc3)cs2)CC1	475	-3.4% (inactive)	-1.4% (inactive)	114%	-33.4% (inactive)	119%	-0.56 (inactive)	4.6e-05 (inactive)	0.00548 (inactive)	-9.12% (inactive)	-1.83% (inactive)
NC(=O)c1cc(-c2ccccc2)nc(N2CCOCC2)n1	532	6.7% (inactive)	-2.6% (inactive)	91%	25.8% (inactive)	92.5%	-0.591 (inactive)	-4.3e-05 (inactive)	0.00656 (inactive)	8.52% (inactive)	25.8% (inactive)
CCOCCn1c(CN2CCN(c3cccc(Cl)c3)CC2)nc2c1c(=O)n(C)c(=O)n2C	743	-15.7% (inactive)	-5.1% (inactive)	104%	-20% (inactive)	103%	-0.592 (inactive)	-4.2e-05 (inactive)	0.00703 (inactive)	1.6% (inactive)	22.6% (inactive)
CCn1cc(SCC(=O)NCC2CCCO2)c2ccccc21 (stereo not drawn)	692	-20.6% (inactive)	8.9% (inactive)	112%	-8.7% (inactive)	102%	-0.4 (inactive)	-4.5e-05 (inactive)	0.00573 (inactive)	3.88% (inactive)	15.1% (inactive)
Cc1ccc(-c2cc(C(F)F)n3ncc(C(=O)N4CCN(c5ccccn5)CC4)c3n2)cc1	829	-1.7% (inactive)	9.3% (inactive)	85.3%	-56.7% (inactive)	120%	-0.514 (inactive)	-3e-05 (inactive)	0.00598 (inactive)	17.4% (inactive)	42.8% (inactive)
CCc1nn(CC(=O)NCCCN2CCc3ccccc3C2)c(=O)c2cc3sccc3n12	811	-6.4% (inactive)	5.9% (inactive)	138%	-64% (inactive)	116%	-0.602 (inactive)	9.3e-06 (inactive)	0.00659 (inactive)	2.67% (inactive)	50.9% (active)
CCN1CCN(C(=O)c2cn(CC)c3ccc(S(=O)(=O)N(C)C)cc3c2=O)CC1	639	1.3% (inactive)	12.4% (inactive)	100%	-30% (inactive)	107%	-0.59 (inactive)	-3.2e-05 (inactive)	0.00681 (inactive)	7.55% (inactive)	20.6% (inactive)
COc1ccc(-n2c(COc3cccc(C)c3)nnc2SCC(=O)NCc2ccco2)cc1	707	-6.3% (inactive)	5.1% (inactive)	100%	-54.8% (inactive)	100%	-0.596 (inactive)	-6.6e-05 (inactive)	0.00613 (inactive)	-3.09% (inactive)	10.9% (inactive)
O=C(CSCc1cccc(F)c1)N1CCN(c2ccccc2)CC1	545	-14.3% (inactive)	33.7% (inactive)	68.7%	-66.2% (inactive)	123%	-0.398 (inactive)	-5.3e-05 (inactive)	0.00288 (inactive)	-32.3% (inactive)	-145% (inactive)
COc1ccc(C2(C(=O)Nc3c(C)n(C)n(-c4ccccc4)c3=O)CCCC2)cc1OC	712	1.6% (inactive)	-9.8% (inactive)	76.1%	-52.3% (inactive)	104%	-0.427 (inactive)	2.3e-05 (inactive)	0.00772 (inactive)	13.1% (inactive)	14.9% (inactive)
CCn1c(SCc2nc(-c3cccs3)no2)nnc1-c1c[nH]c2ccccc12	296	3.4% (inactive)	1.2% (inactive)	82.9%	-1.6% (inactive)	102%	-0.34 (inactive)	1.2e-05 (inactive)	0.0036 (inactive)	10.2% (inactive)	13.6% (inactive)
Cc1ccc(CNC(=O)C2CCN(S(=O)(=O)c3cccs3)CC2)o1	296	-3.4% (inactive)	11.2% (inactive)	76.7%	-23.9% (inactive)	103%	-0.617 (inactive)	-3.4e-05 (inactive)	0.00605 (inactive)	7.81% (inactive)	5.31% (inactive)
COC(=O)CN1C(=O)C(O)(CC(=O)c2ccc(C)cc2)c2cc(Br)ccc21 (stereo not drawn)	612	2.9% (inactive)	-6% (inactive)	94.5%	-49.2% (inactive)	113%	-0.436 (inactive)	-4.5e-05 (inactive)	0.00497 (inactive)	4.14% (inactive)	-1.15% (inactive)
CCOc1ccc2c(O)csc2c1	393	2% (inactive)	7.4% (inactive)	109%	7.7% (inactive)	103%	-0.371 (inactive)	-4.2e-05 (inactive)	0.0033 (inactive)	8.13% (inactive)	10.6% (inactive)
O=C(Nc1ccc(S(=O)(=O)N2CCc3ccccc32)cc1)c1ccc2c(c1)OCO2	307	-10% (inactive)	14.7% (inactive)	95.5%	5.1% (inactive)	83.2%	-0.603 (inactive)	-1.6e-05 (inactive)	0.0108 (inactive)	-3.74% (inactive)	-67.6% (inactive)
